The entries come from a sample that favours hits as a whole.
TbREL1 inh: TbREL1 inhibition, primary screen. P86926. TbREL1 RNA ligation, FRET fluorescence. inhibition, % at 9.66 µM. hit rate 0.49% among 89,000;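 active means inhibition above the mean inhibition across all screened compounds plus 3 SD, cut at about 11% in these data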;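 further: 0% = plate median of test wells and 100% = NSC42067 control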
Target sequence (P86926 whole entry, looked up): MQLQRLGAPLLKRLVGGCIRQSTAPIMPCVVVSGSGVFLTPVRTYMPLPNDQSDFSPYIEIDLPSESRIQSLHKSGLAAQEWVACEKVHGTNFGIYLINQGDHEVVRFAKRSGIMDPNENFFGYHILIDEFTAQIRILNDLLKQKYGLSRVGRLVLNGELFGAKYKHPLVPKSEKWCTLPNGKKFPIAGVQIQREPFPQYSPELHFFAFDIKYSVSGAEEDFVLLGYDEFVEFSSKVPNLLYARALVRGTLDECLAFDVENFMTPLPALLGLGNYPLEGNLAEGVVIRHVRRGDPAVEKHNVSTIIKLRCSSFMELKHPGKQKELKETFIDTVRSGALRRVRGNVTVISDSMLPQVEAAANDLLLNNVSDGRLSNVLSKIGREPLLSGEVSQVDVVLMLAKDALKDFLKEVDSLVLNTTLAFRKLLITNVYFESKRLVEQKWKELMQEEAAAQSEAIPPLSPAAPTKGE
TbREL1 conf: TbREL1 inhibition, confirmation; AID 1117282; shares compounds with TbREL1 inh; hit rate 37% among 390; TbREL1 RNA ligation, FRET fluorescence; inhibition, % at 9.66 µM;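 active means mean inhibition across replicates above a set limit taken from the earlier primary screen, cut at about 11% in these data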;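 further: 0% = REL1 with substrate and DMSO and 100% = REL1 plus control inhibitor NSC42067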
* hit, by the source's call.

How did O=C(O)c1ccc2c(c1)C1C=CCC1C(c1ccncc1)N2 (stereo not given) do in these assays?
TbREL1 inh: 2

How did COC(=O)C1=C(C)N(Cc2ccccc2)C(=NCc2ccc(OC)cc2)N[C@H]1c1ccccc1 do in these assays?
TbREL1 inh: 10

How did O=C1N/C(=N/N=C/c2ccco2)SC1Cc1ccccc1 (stereo not given) do in these assays?
TbREL1 inh: 11*; TbREL1 conf: 4

What do the screens show for `COC(=O)C1=C(C)N(Cc2ccccc2)C(=NCc2cc(OC)c(OC)c(OC)c2)N[C@H]1CCc1ccccc1`?
TbREL1 inh: 3

How did O=C(NCc1ccccc1)O[C@@H]1CC[C@@]23CCCN2C(=O)CCC[C@H]3C1 do in these assays?
TbREL1 inh: -5

How did Cc1cc(C)c[n+](CC(=O)c2ccccc2)c1 do in these assays?
TbREL1 inh: 1

What do the screens show for `COC(=O)CSc1nnc(-c2ccc(NS(=O)(=O)c3ccc(C(C)(C)C)cc3)cc2)o1`?
TbREL1 inh: 5

Results for O=C(Nc1ccccc1C(F)(F)F)O[C@@H]1CC[C@@]23CCCN2C(=O)CCC[C@H]3C1 ?
TbREL1 inh: 3

How did Cc1ccc(NC(=O)[C@@H]2CC(=O)O[C@@H]2c2ccccc2)cc1C do in these assays?
TbREL1 inh: 3

How did COc1cccc(C(=O)Nc2ccccc2F)c1 do in these assays?
TbREL1 inh: 3

What do the screens show for `Cc1ccc(-n2c(SCC(=O)Nc3ccc(S(=O)(=O)Nc4cc(C)nc(C)n4)cc3)nnc2-c2ccc(C(C)(C)C)cc2)cc1`?
TbREL1 inh: -1

Results for Cc1ccc(C[n+]2cc(-c3ccc(Cl)cc3)n3c2CCC3)cc1 ?
TbREL1 inh: 8

Results for S=C(Nc1ccccc1Cl)OCCN1CCCC12CCC(c1ccccc1)CC2 (stereo not given) ?
TbREL1 inh: 0

How did Cc1ccc2nc(C3CCCCC3)c(Cc3ccccc3C(F)(F)F)n2c1 do in these assays?
TbREL1 inh: -2

Results for C=CCn1c(SCC(=O)Nc2ccccc2-c2ccccc2)nnc1-c1ccccc1 ?
TbREL1 inh: -2

Results for O=C(NCC1CCCO1)C1C2C=CC3(CN(Cc4cccs4)C(=O)C13)O2 (stereo not given) ?
TbREL1 inh: 20*; TbREL1 conf: 1

Results for Cc1c(NC(=O)C2CCCN(S(=O)(=O)c3c(C(C)C)cc(C(C)C)cc3C(C)C)C2)c(=O)n(-c2ccccc2)n1C (stereo not given) ?
TbREL1 inh: -2

How did O=C(Cc1ccccc1)Nc1nnc(-c2cccnc2)s1 do in these assays?
TbREL1 inh: 0

Results for COC(=O)C1=C(C)N(Cc2ccccc2)C(=S)NC1c1cccc(OC)c1 (stereo not given) ?
TbREL1 inh: -5

How did FC(F)(F)c1ccc2nc(CNc3nc(N4CCOCC4)nc4c3ncn4-c3ccsc3)[nH]c2c1 do in these assays?
TbREL1 inh: -1

How did O=S(=O)(c1cccs1)N1CCN(c2ccccc2)CC1 do in these assays?
TbREL1 inh: 16*; TbREL1 conf: 3

Results for COc1cc(/C=N/n2c(-c3cc(-c4ccccc4)n[nH]3)n[nH]c2=S)ccc1OCc1ccccc1 ?
TbREL1 inh: -6

Results for CCCCCC[N+](C)(C)CC/C=C1/c2ccccc2Sc2ccc(Cl)cc21 ?
TbREL1 inh: 14*; TbREL1 conf: 14*

Results for O=C(NCCc1ccccc1)OCc1cn(Cc2ccc(Cl)cc2)nn1 ?
TbREL1 inh: -2

What do the screens show for `CC(C)(C)Cc1c(C2CCCCC2)nc2ccc(Cl)cn12`?
TbREL1 inh: 5

Results for O=C1CCC[C@H]2C[C@H](NCc3ccco3)CC[C@]23CCCN13 ?
TbREL1 inh: -1

How did Cc1nc(S/C(=C\c2ccc(-c3ccc(C(=O)O)c(Cl)c3)o2)C(=O)O)n[nH]1 do in these assays?
TbREL1 inh: 58*; TbREL1 conf: 23*

How did C[C@H]1[C@H](NC(=O)c2ccc(Cl)c(Cl)c2)CC[C@@]23CCCN2C(=O)CCC[C@@H]13 do in these assays?
TbREL1 inh: -1

What do the screens show for `CN(C)CCCN(C(=O)c1ccc(S(=O)(=O)N2CCc3ccccc32)cc1)c1nc2ccc(F)cc2s1`?
TbREL1 inh: 12*; TbREL1 conf: 8

Results for O=C(CCN1CCOCC1)N/N=C/c1cc(Br)cc(Br)c1O ?
TbREL1 inh: 3

Results for O=C(Nc1ccc(Cl)cc1Cl)O[C@@H]1CC[C@@]23CCCN2C(=O)CCC[C@H]3C1 ?
TbREL1 inh: 1

What do the screens show for `CN1CCC(N[C@@H](Cc2ccccc2)C(=O)NCC(c2ccccc2)c2ccccc2)(C(=O)NC2CCCCC2)CC1`?
TbREL1 inh: 13*; TbREL1 conf: 14*

Results for Cc1ccc(OCCOc2ccc(Cl)cc2Cl)c(Br)n1 ?
TbREL1 inh: 0

How did O=C(O)c1cc(N/N=C/c2ccc(-c3ccc(F)cc3)o2)ccc1Cl do in these assays?
TbREL1 inh: -5

What do the screens show for `COC(=O)C1=C(C)N(Cc2ccccc2)C(=NCc2cccc(C(F)(F)F)c2)N[C@H]1c1cccc(F)c1`?
TbREL1 inh: 9

What do the screens show for `CC(C)(C)c1cccc(N/C(=C\C(=O)c2ccccc2)c2ccccc2)c1`?
TbREL1 inh: 0

Results for Oc1ccc(-c2cn3c(n2)SCC3)cc1 ?
TbREL1 inh: -3

How did CCC(C)N(C(=O)c1oc(=O)c2ccccc2c1-c1ccc(C)cc1)C(C)CC (stereo not given) do in these assays?
TbREL1 inh: 6

How did COc1ccc(CCNC(=O)c2cc3ccccn3n2)cc1 do in these assays?
TbREL1 inh: 1

What do the screens show for `Cc1ccc(-n2c(SCC(=O)N/N=C/C=C\c3ccco3)nnc2-c2ccccc2)cc1`?
TbREL1 inh: -6

What do the screens show for `S=C1Nc2ccccc2Sc2ccc(Cl)cc21`?
TbREL1 inh: 1

What do the screens show for `CCCCN(C)C(=O)CSc1nnc(-c2cccnc2)n1C1CCCCC1`?
TbREL1 inh: -5

How did Cc1ccc(NC(=O)C2CCCN(c3nnc(-n4cccc4)s3)C2)cc1C (stereo not given) do in these assays?
TbREL1 inh: 3

What do the screens show for `Cc1ccc(C(=O)n2ccc3ccc(-c4ccc5ccn(Cc6ccccc6)c5c4)cc32)cc1`?
TbREL1 inh: 3

Results for Cc1ccc(NC(=O)C2CCN(c3nnc(-n4cccc4)s3)CC2)cc1C ?
TbREL1 inh: -3

Results for Nc1cc2c([N+](=O)[O-])cccc2o1 ?
TbREL1 inh: -3

How did COC(=O)C1=C(C)N(C)C(=NCc2ccccc2C(F)(F)F)NC1c1ccc(F)cc1 (stereo not given) do in these assays?
TbREL1 inh: 11

What do the screens show for `Cc1cc(C)cc(-c2c(C(=O)c3ccc(Br)cc3)[nH]c(N)c2C(=O)NCc2ccc(Cl)cc2)c1`?
TbREL1 inh: 10

What do the screens show for `COc1ccc(-n2c(SCC(=O)Nc3ccc(S(=O)(=O)Nc4nccs4)cc3)nnc2-c2ccccc2)cc1`?
TbREL1 inh: 0

Results for O=C(O)c1cc(N2N=C(C(F)(F)F)/C(=C/C=C/c3ccco3)C2=O)ccc1Cl ?
TbREL1 inh: 98*

Results for NS(=O)(=O)c1cccc(NC(=O)CCc2ccc(S(=O)(=O)N3CCOCC3)cc2)c1 ?
TbREL1 inh: 4

How did Cc1nn(C(=O)Cn2cc([N+](=O)[O-])cn2)c(C)c1Cl do in these assays?
TbREL1 inh: 11*; TbREL1 conf: 4

Results for CC(C)CCN(C)C1CCN(C(=O)Nc2ccccc2)CC1 ?
TbREL1 inh: 0

What do the screens show for `Cc1ccc(NC(=O)Cc2ccc(F)cc2)c(S(=O)(=O)N2CCOCC2)c1`?
TbREL1 inh: -1
